# Test results from PubChem BioAssay (EPA / NIEHS).
# Inconclusive results are not listed. Active and inactive are the calls of the source. How the source made its calls: active means hit-call score of the fitted dose curve at least 0.9, where 1 is the maximum; inconclusive means response in the unintended direction; inactive means score below 0.9.
# What was measured:
# [1] = target: human AMP-activated Protein Kinase, alpha 1 (AMPKa1), PRKAA1 (gene 5562) (UniProt Q13131); assay: NVS_ENZ_hAMPKa1: NovaScreen (NVS) Enzymatic Assay for human AMP-activated Protein Kinase, alpha 1 (AMPKa1) (AID 2283130)
# Procedure, shortened: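 Compounds were screened in duplicate at 25 uM, and those reaching ~30% inhibition were titrated up to 50 uM. The enzyme was recombinant human AMPKα1, and kinase turnover was read by fluorescence/mobility shift 1 h post-dosing as loss of signal versus DMSO.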
# [2] = target: human Fibroblast Growth Factor Receptor 1 (FGFR1), FGFR1 (gene 2260) (UniProt P11362); assay: NVS_ENZ_hFGFR1: NovaScreen (NVS) Enzymatic Assay for human Fibroblast Growth Factor Receptor 1 (FGFR1) (AID 2283159)
# Procedure, shortened: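 Cell-free recombinant kinase with fluorescent substrate, product separated by electrophoretic mobility shift; read 1 hour after dosing, loss of signal relative to DMSO. Initial screen in duplicate at 25 uM, actives followed in concentration series.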
# [3] = target: Protein deacetylase HDAC6 (Homo sapiens) (UniProt Q9UBN7); assay: NVS_ENZ_hHDAC6: NovaScreen (NVS) Enzymatic Assay for human Histone Deacetylase 6 (HDAC6) (AID 2283164)
# Procedure, shortened: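 Concentration-response runs up to 50 uM followed a duplicate 25 uM single-point screen. Deacetylase activity of recombinant human HDAC6 read by fluorescence after 1 h, with mobility-shift separation of substrate and product; DMSO as baseline.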
# [4] = target: human Mitogen-Activated Protein Kinase 1 (MAPK 1), MAPK1 (gene 5594) (UniProt P28482); assay: NVS_ENZ_hMAPK1: NovaScreen (NVS) Enzymatic Assay for human Mitogen-Activated Protein Kinase 1 (MAPK 1) (AID 2283175)
# Procedure, shortened: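 Cell-free recombinant human MAPK1 enzymatic assay, fluorescence/electrophoretic mobility shift read at 1 h; loss of signal vs DMSO. Primary screen in duplicate at 25 uM; actives (e.g. ≥30% inhibition) run as concentration-response up to 50 uM.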
# [5] = target: human Matrix Metalloproteinase-1 (MMP1), MMP1 (gene 4312) (UniProt P03956); assay: NVS_ENZ_hMMP1: NovaScreen (NVS) Enzymatic Assay for human Matrix Metalloproteinase-1 (MMP1) (AID 2283181)
# Procedure, shortened: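 Cell-free fluorescent substrate assay of human MMP1, read after 1 h. A single 25 uM duplicate screen was followed by concentration series to a maximum of 50 uM for actives meeting threshold; inhibition analysed against DMSO baseline.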
# [6] = target: human Phosphatase and Tensin Homolog (PTEN), PTEN (gene 5728) (UniProt P60484); assay: NVS_ENZ_hPTEN: NovaScreen (NVS) Enzymatic Assay for human Phosphatase and Tensin Homolog (PTEN) (AID 2283203)
# Procedure, shortened: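 Loss of fluorescent product signal after mobility-shift separation reports PTEN activity, recombinant human enzyme, 1 h after compound addition. Single 25 uM duplicate screen, then concentration-response on actives; DMSO baseline.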
# [7] = target: human Protein Tyrosine Phosphatase Non-receptor Type 2 (PTPN2), PTPN2 (gene 5771) (UniProt P17706); assay: NVS_ENZ_hPTPN2: NovaScreen (NVS) Enzymatic Assay for human Protein Tyrosine Phosphatase Non-receptor Type 2 (PTPN2) (AID 2283207)
# Procedure, shortened: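 Activity measured as fluorescence after mobility-shift separation of substrate and product, 1 h after compound. Duplicate single-point 25 uM primary testing, concentration series for actives; inhibition scored as signal loss relative to DMSO baseline.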
# [8] = target: human Raf-1 Proto-Oncogene, serine/threonine Kinase (RAF1), RAF1 (gene 5894) (UniProt P04049); assay: NVS_ENZ_hRAF1: NovaScreen (NVS) Enzymatic Assay for human Raf-1 Proto-Oncogene, serine/threonine Kinase (RAF1) (AID 2283216)
# Procedure, shortened: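 Single-point screening at 25 uM (duplicate), followed by singleton concentration-response to 50 uM maximum for chemicals exceeding threshold. Enzyme activity from fluorescent substrate-product mobility-shift separation after 1 h, relative to DMSO.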
# [9] = target: human Tyrosine Protein Kinase Receptor Tie-2 (Tie2), TEK (gene 7010) (UniProt Q02763); assay: NVS_ENZ_hTie2: NovaScreen (NVS) Enzymatic Assay for human Tyrosine Protein Kinase Receptor Tie-2 (Tie2) (AID 2283225)
# Procedure, shortened: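 Substrate and product were separated by mobility shift and detected by fluorescence after a 1-hour reaction with recombinant Tie2. Chemicals passing a 25 uM single-point screen were titrated to a maximum of 50 uM. Results were normalized to DMSO baseline.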
# [10] = target: rat Monoamine Oxidase, MAO-B, Peripheral (MAOBP), Maob (gene 25750) (UniProt P19643); assay: NVS_ENZ_rMAOBP: NovaScreen (NVS) Enzymatic Assay for rat Monoamine Oxidase, MAO-B, Peripheral (MAOBP) (AID 2283242)
# [11] = target: human Acetylcholinesterase (AChE), ACHE (gene 43) (UniProt P22303); assay: NVS_ENZ_hAChE: NovaScreen (NVS) Enzymatic Assay for human Acetylcholinesterase (AChE) (AID 2283129)
# Procedure, shortened: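 Actives from a duplicate single-point screen (25 uM) were followed up in concentration series. Enzyme activity read by absorbance (colorimetric) 0.33 hour after dosing, cell-free, normalized to DMSO, with loss of signal scored.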
# [12] = target: rat Acetylcholinesterase (AChE), Ache (gene 83817) (UniProt P37136); assay: NVS_ENZ_rAChE: NovaScreen (NVS) Enzymatic Assay for rat Acetylcholinesterase (AChE) (AID 2283233)
# Procedure, shortened: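 Compounds first screened at 25 uM in duplicate, then those passing threshold tested in concentration series up to 50 uM, against AChE from rat brain membranes. Enzyme activity read by absorbance at 0.33 h; inhibition scored versus DMSO.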
# [13] = target: Norway rat Vesicular Monoamine Transporter (VMAT2), neurotransmitter transporter, Slc18a2 (gene 25549) (UniProt Q01827); assay: NVS_TR_rVMAT2: NovaScreen (NVS) Transporter Assay for Norway rat Vesicular Monoamine Transporter (VMAT2), neurotransmitter transporter (AID 2283376);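 further: actives lower the bound radioligand signal below the DMSO level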
# Procedure, shortened: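 Using rat forebrain membranes, specific radioligand binding to VMAT2 was measured by filtration and scintillation counting after 1 hour. Chemicals screened at 25 uM in duplicate, actives retested in concentration series, DMSO baseline.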
# [14] = target: human Caspase 2 (CASP2), CASP2 (gene 835) (UniProt P42575); assay: NVS_ENZ_hCASP2: NovaScreen (NVS) Enzymatic Assay for human Caspase 2 (CASP2) (AID 2283135)
# Procedure, shortened: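 Single-point duplicate testing at 25 uM preceded concentration series topping at 50 uM. Activity of the recombinant E. coli-derived protease was followed by fluorescent substrate cleavage 1 h post-dosing, relative to DMSO.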
# [15] = target: human Neonicotinoid receptor (NNR), CHRNA2 (gene 1135) (UniProt Q15822); assay: NVS_LGIC_hNNR_NBungSens: NovaScreen (NVS) Ligand-Gated Ion Channel Assay for human Neonicotinoid receptor (NNR) (AID 2283313)
# Procedure, shortened: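 Compounds first screened in duplicate at 25 uM, then actives re-tested in single-replicate dose series up to 50 uM. Binding measured as displacement of specific radioligand from neuroblastoma membrane receptors after 2 h, scintillation read on filters.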
# [16] = target: bovine Gamma-Aminobutyric Acid Type A Receptor BDZ, alpha 1 site (GABARa1), GABRA1 (gene 780973) (UniProt P08219); assay: NVS_LGIC_bGABARa1: NovaScreen (NVS) Ligand-Gated Ion Channel Assay for bovine Gamma-Aminobutyric Acid Type A Receptor BDZ, alpha 1 site (GABARa1) (AID 2283321)
# Procedure, shortened: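 Bovine cortex membrane preparation, benzodiazepine site on GABA-A alpha1; specific radioligand displacement read after 0.75 h by filtration and scintillation. Screen at 25 uM, then singleton titrations up to 50 uM; DMSO baseline.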
# [17] = target: human Ephrin type-A Receptor 2 (EphA2), EPHA2 (gene 1969) (UniProt P29317); assay: NVS_ENZ_hEphA2: NovaScreen (NVS) Enzymatic Assay for human Ephrin type-A Receptor 2 (EphA2) (AID 2283155)
# Procedure, shortened: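 Enzyme activity of recombinant EphA2 read by fluorescence after mobility-shift separation, 1 h after dosing. Chemicals first tested at 25 uM (duplicate); those passing threshold run as concentration series, top 50 uM, single replicate, relative to DMSO.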
# [18] = target: human Aurora Kinase A - serine/threonine-protein Kinase 6 (AurA), AURKA (gene 6790) (UniProt O14965); assay: NVS_ENZ_hAurA: NovaScreen (NVS) Enzymatic Assay for human Aurora Kinase A - serine/threonine-protein Kinase 6 (AurA) (AID 2283142)
# Procedure, shortened: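 Recombinant human AurA activity read by fluorescence after mobility-shift separation of product from substrate; 1 hour incubation. Chemicals first run in duplicate at 25 uM, then concentration series to 50 uM if over threshold; fitted relative to DMSO.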
# [19] = target: human p21 Activated Kinase 4 (PAK4), PAK4 (gene 10298) (UniProt O96013); assay: NVS_ENZ_hPAK4: NovaScreen (NVS) Enzymatic Assay for human p21 Activated Kinase 4 (PAK4) (AID 2283189)
# Procedure, shortened: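 Extracted PAK4 enzyme activity read by fluorescence with mobility-shift separation 1 h after chemical addition. Duplicate single-concentration screen at 25 uM, DMSO as negative control.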
# human Mitogen-Activated Protein Kinase 1 (MAPK 1), MAPK1 (gene 5594), sequence (P28482 whole entry, looked up): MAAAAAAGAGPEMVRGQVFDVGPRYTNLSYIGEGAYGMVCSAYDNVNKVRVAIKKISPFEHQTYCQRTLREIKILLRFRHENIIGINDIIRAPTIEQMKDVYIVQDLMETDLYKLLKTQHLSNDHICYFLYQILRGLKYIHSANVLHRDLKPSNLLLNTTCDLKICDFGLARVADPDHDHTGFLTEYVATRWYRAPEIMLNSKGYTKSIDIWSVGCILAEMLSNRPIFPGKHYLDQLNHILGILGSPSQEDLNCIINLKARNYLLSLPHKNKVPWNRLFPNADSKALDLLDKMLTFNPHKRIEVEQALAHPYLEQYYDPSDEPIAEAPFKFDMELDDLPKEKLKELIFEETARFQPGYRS
# rat Acetylcholinesterase (AChE), Ache (gene 83817), sequence (P37136 whole entry, looked up): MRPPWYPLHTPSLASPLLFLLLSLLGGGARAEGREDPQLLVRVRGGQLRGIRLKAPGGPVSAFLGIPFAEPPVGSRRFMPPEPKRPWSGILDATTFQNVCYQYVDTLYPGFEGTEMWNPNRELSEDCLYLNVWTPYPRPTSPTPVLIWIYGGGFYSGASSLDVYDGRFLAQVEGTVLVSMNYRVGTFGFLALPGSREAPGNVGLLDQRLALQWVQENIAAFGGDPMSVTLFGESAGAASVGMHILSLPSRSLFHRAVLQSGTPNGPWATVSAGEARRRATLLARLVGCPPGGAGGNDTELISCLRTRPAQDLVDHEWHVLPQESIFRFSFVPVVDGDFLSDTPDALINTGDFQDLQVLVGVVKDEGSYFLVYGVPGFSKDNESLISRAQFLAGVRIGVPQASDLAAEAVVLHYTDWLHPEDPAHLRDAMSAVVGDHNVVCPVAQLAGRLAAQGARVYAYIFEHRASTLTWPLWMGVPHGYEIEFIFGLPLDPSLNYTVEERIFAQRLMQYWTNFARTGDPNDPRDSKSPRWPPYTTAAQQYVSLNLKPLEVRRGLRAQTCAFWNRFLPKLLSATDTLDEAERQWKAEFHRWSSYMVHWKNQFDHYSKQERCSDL
# human Phosphatase and Tensin Homolog (PTEN), PTEN (gene 5728), sequence (P60484 whole entry, looked up): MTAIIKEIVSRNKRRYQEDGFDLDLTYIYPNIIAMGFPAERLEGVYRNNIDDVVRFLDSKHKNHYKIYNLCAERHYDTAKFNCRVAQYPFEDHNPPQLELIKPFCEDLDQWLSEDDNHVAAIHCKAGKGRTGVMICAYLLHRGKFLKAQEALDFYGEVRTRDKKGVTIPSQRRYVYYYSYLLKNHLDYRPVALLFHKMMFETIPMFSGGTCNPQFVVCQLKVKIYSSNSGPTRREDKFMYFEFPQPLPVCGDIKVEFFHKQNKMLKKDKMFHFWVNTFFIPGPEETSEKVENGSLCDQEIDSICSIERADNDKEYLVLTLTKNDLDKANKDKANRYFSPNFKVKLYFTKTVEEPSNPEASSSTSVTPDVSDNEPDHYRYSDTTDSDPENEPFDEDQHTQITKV
# human Tyrosine Protein Kinase Receptor Tie-2 (Tie2), TEK (gene 7010), sequence (Q02763 whole entry, looked up): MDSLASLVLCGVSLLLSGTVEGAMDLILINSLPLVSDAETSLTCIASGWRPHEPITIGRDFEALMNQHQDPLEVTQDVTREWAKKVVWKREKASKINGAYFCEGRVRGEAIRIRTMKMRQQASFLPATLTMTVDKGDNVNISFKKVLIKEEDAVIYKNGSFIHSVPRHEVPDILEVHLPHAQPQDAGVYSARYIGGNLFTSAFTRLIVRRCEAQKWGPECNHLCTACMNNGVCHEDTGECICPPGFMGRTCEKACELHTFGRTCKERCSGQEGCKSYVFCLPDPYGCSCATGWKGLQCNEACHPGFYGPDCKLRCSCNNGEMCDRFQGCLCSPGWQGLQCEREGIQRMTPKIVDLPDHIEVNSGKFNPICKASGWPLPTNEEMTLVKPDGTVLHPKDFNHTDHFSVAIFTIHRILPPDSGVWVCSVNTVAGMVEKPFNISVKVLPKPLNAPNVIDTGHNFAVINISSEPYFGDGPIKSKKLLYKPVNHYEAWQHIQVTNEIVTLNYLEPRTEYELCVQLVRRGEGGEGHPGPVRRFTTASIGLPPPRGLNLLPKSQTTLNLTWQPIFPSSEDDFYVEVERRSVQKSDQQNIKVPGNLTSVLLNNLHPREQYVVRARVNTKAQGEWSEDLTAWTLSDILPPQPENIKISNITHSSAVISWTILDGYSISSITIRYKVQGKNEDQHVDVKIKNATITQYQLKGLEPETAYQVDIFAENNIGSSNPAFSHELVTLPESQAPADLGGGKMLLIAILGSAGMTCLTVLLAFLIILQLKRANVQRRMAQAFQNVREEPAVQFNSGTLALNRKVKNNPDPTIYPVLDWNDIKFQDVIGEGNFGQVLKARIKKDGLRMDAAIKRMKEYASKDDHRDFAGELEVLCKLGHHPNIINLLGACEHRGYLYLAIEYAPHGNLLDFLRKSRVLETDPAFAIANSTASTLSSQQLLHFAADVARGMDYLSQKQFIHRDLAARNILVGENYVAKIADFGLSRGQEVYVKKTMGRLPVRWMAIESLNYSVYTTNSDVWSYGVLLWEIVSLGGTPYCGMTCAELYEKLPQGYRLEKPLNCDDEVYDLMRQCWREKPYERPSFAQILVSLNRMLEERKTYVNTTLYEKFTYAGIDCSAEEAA
# human Acetylcholinesterase (AChE), ACHE (gene 43), sequence (P22303 whole entry, looked up): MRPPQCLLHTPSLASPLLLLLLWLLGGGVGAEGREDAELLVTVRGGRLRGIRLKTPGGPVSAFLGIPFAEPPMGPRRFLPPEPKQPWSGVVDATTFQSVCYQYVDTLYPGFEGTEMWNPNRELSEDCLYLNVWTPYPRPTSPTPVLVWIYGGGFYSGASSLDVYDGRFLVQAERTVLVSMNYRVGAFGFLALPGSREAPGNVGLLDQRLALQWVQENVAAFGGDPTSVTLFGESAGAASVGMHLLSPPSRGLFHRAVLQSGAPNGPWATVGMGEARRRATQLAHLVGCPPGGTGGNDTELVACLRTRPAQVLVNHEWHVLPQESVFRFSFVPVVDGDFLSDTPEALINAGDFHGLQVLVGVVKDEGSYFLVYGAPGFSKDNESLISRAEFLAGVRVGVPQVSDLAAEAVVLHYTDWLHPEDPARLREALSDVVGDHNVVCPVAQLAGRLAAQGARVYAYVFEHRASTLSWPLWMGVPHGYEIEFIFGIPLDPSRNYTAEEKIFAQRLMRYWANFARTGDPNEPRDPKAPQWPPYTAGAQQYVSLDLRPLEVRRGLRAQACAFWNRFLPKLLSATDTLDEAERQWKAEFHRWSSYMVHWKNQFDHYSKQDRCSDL
# human AMP-activated Protein Kinase, alpha 1 (AMPKa1), PRKAA1 (gene 5562), sequence (Q13131 whole entry, looked up): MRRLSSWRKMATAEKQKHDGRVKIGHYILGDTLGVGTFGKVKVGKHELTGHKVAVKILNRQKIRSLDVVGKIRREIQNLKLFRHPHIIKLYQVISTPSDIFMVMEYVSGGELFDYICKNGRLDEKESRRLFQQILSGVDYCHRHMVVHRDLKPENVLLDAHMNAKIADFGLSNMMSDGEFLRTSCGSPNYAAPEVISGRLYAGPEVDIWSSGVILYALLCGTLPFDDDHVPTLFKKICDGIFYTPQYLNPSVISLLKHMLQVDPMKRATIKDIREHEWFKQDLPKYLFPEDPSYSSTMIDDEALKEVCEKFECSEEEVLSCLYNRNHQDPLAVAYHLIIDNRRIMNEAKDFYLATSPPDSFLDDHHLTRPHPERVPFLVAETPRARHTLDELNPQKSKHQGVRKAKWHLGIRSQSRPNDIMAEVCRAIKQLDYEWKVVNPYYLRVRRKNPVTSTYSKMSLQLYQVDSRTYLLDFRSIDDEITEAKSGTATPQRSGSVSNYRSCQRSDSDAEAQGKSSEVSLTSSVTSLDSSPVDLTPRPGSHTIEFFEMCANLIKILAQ
# human Fibroblast Growth Factor Receptor 1 (FGFR1), FGFR1 (gene 2260), sequence (P11362 whole entry, looked up): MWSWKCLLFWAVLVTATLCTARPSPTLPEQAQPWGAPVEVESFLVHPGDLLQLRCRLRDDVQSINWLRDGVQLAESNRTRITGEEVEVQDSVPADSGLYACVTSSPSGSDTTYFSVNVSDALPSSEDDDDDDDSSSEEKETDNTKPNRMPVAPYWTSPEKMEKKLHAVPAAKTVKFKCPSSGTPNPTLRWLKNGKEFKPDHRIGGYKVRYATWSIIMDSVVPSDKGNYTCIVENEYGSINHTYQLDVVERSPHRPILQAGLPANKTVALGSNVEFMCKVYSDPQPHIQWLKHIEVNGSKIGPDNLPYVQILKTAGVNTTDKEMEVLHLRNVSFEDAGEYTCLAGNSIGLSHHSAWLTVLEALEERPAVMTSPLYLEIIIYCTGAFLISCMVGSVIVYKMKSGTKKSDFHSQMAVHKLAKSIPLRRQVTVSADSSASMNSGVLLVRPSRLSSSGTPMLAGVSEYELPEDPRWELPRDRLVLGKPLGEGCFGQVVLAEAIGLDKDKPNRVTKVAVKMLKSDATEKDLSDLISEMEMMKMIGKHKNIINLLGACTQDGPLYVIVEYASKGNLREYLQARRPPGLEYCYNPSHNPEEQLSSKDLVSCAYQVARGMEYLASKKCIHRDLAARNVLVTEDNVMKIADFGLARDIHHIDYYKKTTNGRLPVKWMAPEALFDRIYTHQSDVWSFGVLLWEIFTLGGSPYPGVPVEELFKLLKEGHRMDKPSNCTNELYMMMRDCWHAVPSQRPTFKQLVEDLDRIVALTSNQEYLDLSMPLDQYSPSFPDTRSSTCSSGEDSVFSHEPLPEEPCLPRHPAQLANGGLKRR
# human Caspase 2 (CASP2), CASP2 (gene 835), sequence (P42575 whole entry, looked up): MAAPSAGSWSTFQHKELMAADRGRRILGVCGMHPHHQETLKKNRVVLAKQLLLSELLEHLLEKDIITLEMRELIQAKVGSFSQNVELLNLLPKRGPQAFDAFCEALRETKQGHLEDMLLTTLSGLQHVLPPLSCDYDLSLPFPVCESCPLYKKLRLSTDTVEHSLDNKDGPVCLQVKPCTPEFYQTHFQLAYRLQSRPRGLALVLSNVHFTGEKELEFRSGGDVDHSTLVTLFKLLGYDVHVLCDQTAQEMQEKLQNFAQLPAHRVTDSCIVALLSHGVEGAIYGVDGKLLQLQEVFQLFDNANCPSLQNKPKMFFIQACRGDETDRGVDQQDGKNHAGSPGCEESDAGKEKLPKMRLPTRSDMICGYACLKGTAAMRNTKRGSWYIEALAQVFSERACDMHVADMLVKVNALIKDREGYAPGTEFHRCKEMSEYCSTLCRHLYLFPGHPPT
smiles,measurement,setting,value
NCCO,outcome,[1],inactive
same,outcome,[2],inactive
same,outcome,[3],inactive
same,outcome,[4],inactive
same,outcome,[5],inactive
same,outcome,[6],inactive
same,outcome,[7],inactive
same,outcome,[8],inactive
same,outcome,[9],inactive
same,outcome,[10],inactive
COCCOc1cc2cc(C(=O)NC3CCN(C(C)C)CC3)n(CC(=O)Nc3ccc(Cl)cn3)c2cn1,AC50,[11],29 µM (active)
same,AC50,[12],19 µM (active)
same,outcome,[13],inactive
NC(=O)N(O)[C@@H]1C=C[C@H](Oc2cccc(Oc3ccc(F)cc3)c2)C1,outcome,[11],inactive
same,outcome,[14],inactive
same,outcome,[2],inactive
same,outcome,[6],inactive
same,outcome,[12],inactive
same,AC50,[15],41.2 µM (active)
same,outcome,[16],inactive
CC[C@H]1CC[C@H](NCc2cc3c(cc2OC)[C@H]2C[C@H]2C(=O)N3C)[C@H](c2ccccc2)N1,AC50,[11],20.5 µM (active)
same,AC50,[12],15.7 µM (active)
CC1=C(/C=C/C(C)=C/C=C/C(C)=C/CO)C(C)(C)CCC1,outcome,[1],inactive
same,outcome,[17],inactive
same,outcome,[2],inactive
O=C1O[C@H]([C@@H](O)CO)C(O)=C1O,outcome,[1],inactive
COc1ccc(OC(F)(F)F)cc1CN[C@H]1CCCN[C@H]1c1ccccc1,outcome,[1],inactive
same,outcome,[2],inactive
same,outcome,[4],inactive
same,outcome,[9],inactive
same,AC50,[10],36.5 µM (active)
same,AC50,[15],25 µM (active)
CCN(CC)C(=O)c1cc(S(=O)(=O)Cc2ccccc2)c(N2CCC(c3ccccc3)CC2)cc1N(CC)CCN(C)C,AC50,[1],34.9 µM (active)
same,outcome,[14],inactive
same,outcome,[2],inactive
same,outcome,[9],inactive
O=C(O)c1cccc(Oc2ccccc2)c1,outcome,[1],inactive
same,outcome,[17],inactive
same,outcome,[2],inactive
same,outcome,[6],inactive
Cc1ncc([C@@H](CCCCCCc2ccc3c(n2)NCCC3)CC(=O)O)cn1,outcome,[1],inactive
same,outcome,[18],inactive
same,outcome,[2],inactive
same,AC50,[3],14.9 µM (active)
same,outcome,[4],inactive
same,outcome,[19],inactive
same,outcome,[6],inactive
same,outcome,[7],inactive
same,outcome,[8],inactive
same,outcome,[9],inactive
